Data from PubChem BioAssay.
The source made the active and inactive calls. Unless noted, the rule behind the calls is not given here.

Columns and labels:
[1] = anti-His antibody binders, primary screen, artefact control for SMM control protein annotation, biochemical, small-molecule microarray, 635 nm fluorescence (AID 1128); conditions: anti-His Alexa647 antibody binding, higher = more signal;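 note: score merges feature fluorescence with signal-to-noise for each printed compound spot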
[2] = system: Human papillomavirus type 1a E7 protein (residues 1-88); assay: HPV1a E7 small-molecule binders, primary screen, biochemical, small-molecule microarray, residues 1-88, 635 nm (AID 1129); conditions: small-molecule microarray binding, fluorescence 635 nm; higher = more signal
[3] = molecular target: Focal adhesion kinase 1 (Homo sapiens) (UniProt Q05397); assay: small-molecule microarray binders of FAK, primary screen, biochemical, 635/667 nm fluorescence, BSA, DTT (AID 1130); conditions: PTK2 binding, 635 nm fluorescence, higher = more signal;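 note: composite of spot emission at 667 nm and signal to noise over triplicate slides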
[4] = system: Fibrinogen (Alexa647-labelled); assay: fibrinogen binders on compound microarrays, profiling panel, artefact control for SMM control-protein annotation, biochemical, small-molecule microarray, 635/667 nm fluorescence (AID 1131); conditions: fibrinogen-A647 binding fluorescence, higher = more signal;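 note: z-score merges 667 nm fluorescence with per-spot signal-to-noise over triplicate slides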
[5] = molecular target: Follistatin (Homo sapiens) (UniProt P19883); assay: follistatin binders on small-molecule microarrays, primary screen, biochemical, small-molecule microarray, 635/667 nm fluorescence (AID 1132); conditions: FST binding, 635 nm fluorescence, higher = more signal
[6] = molecular target: Fibroblast growth factor 2 (Homo sapiens) (UniProt P09038); assay: FGF2 binders on small-molecule microarrays, primary screen, biochemical, small-molecule microarray, 635/667 nm fluorescence (AID 1133); conditions: small-molecule microarray binding, FGF2, fluorescence 635/667; higher = more signal
[7] = mitochondrial membrane potential change in A549 cells, profiling panel, cell-based, JC-1 fluorescence, basal, 24 h, 100 nL (AID 1138); conditions: higher = more signal;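 note: A549 lung adenocarcinoma cells under basal conditions with no added stimulus; test concentration not given here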
Lefty1 = Lefty1 binders on small-molecule microarrays, primary screen, biochemical, small-molecule microarray, 635/667 nm fluorescence (AID 1139); conditions: small-molecule microarray binding, fluorescence 635/667; higher = more signal
[8] = system: wheat germ agglutinin (Triticum aestivum), Alexa647-labelled; assay: wheat germ agglutinin binders on compound microarrays, profiling panel, artefact control for SMM control-protein annotation, biochemical, small-molecule microarray, 635/667 nm fluorescence (AID 1140); conditions: WGA-A647 binding, 635 nm fluorescence, higher = more signal;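 note: score merges 667 nm feature emission with signal to noise over triplicate slides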
[9] = molecular target: Luciferin 4-monooxygenase (Photinus pyralis) (UniProt P08659); assay: firefly luciferase enzyme inhibitors, primary screen, biochemical, luminescence, purified enzyme, 2006 set (AID 1141); conditions: SteadyGlo luminescence, 30 min, higher = more signal, called active from +8 up or from −8 down;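 note: cell-free assay with purified firefly luciferase at 100 ng per well in PBS; test concentration not given here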
[10] = system: Wnt5a (protein binding on small-molecule microarray); assay: Wnt5a binders on small-molecule microarray, primary screen, biophysical, 635/667 nm fluorescence (AID 1142); conditions: 635 nm fluorescence, higher = more signal;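 note: fluorescence read at 667 nm with signal to noise per printed feature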
[11] = cell viability in Huh7 cells, primary screen, cytotoxicity control for HCV replication inhibitor project, CellTiter-Glo luminescence, basal, 48 h (AID 1143); conditions: Huh7 HCV replicon, higher = more signal, called active from +8 up or from −8 down;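 note: Huh7 hepatoma cells carrying a hepatitis C replication reporter with no stimulus; test concentration not given here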
[12] = P. aeruginosa biofilm formation inhibitors, primary screen, PAO1 strain, BacTiter-Glo luminescence, LB-PBS (AID 1144); conditions: 12 h, higher = more signal
[13] = CREB reporter modulators without forskolin, primary screen, cell-based, PC12, CRE-LacZ reporter, unstimulated (AID 1145); conditions: no forskolin, luminescence, 4.5 h, higher = more signal, called active from +8 up or from −8 down
[14] = CREB reporter modulators under forskolin, primary screen, cell-based, PC12, CRE-LacZ reporter, forskolin-stimulated (AID 1146); conditions: luminescence, 4.5 h, higher = more signal, called active from +8 up or from −8 down;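 note: PC12 cells with 6xCRE LacZ reporter stimulated by forskolin 10 µM; beta-galactosidase reporter signal reflecting CREB driven transcription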
[15] = molecular target: Streptavidin (Streptomyces avidinii) (UniProt P22629); assay: streptavidin binders on small-molecule microarray, primary screen, artefact control for SMM compound annotation, biophysical, 635/667 nm fluorescence (AID 1147); conditions: streptavidin binding, higher = more signal;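 note: signal reflects streptavidin binding to arrayed compounds as a control protein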
[16] = small-molecule binders of probe aInhba, primary screen, biochemical, small-molecule microarray, 635/667 nm fluorescence (AID 1148); conditions: higher = more signal;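 note: score merges 667nm spot fluorescence with signal-to-noise for antibody binding to printed compounds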
Torsin-1A (Homo sapiens) [17] = molecular target: Torsin-1A (Homo sapiens) (UniProt O14656); assay: torsin A binders from cell lysate, primary screen, small-molecule microarray, wild-type, 635/667 nm (AID 1149); conditions: COS7 hTOR1A-WT lysate, 635 nm fluorescence, higher = more signal
Torsin-1A (Homo sapiens) [18] = molecular target: Torsin-1A (Homo sapiens) (UniProt O14656); assay: small-molecule binders of mutant TOR1A in lysate, primary screen, cell lysate, small-molecule microarray, COS7 lysate, 635/667 nm fluorescence (AID 1150); conditions: COS7 hTOR1A mutant lysate, 635 nm fluorescence, higher = more signal;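 note: score pools 667 nm emission and signal to noise measuring lysate protein binding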
[19] = system: Sonic hedgehog protein (Shh); assay: small-molecule binders of Shh protein, primary screen, biochemical, small-molecule microarray, 635/667 nm fluorescence (AID 1151); conditions: small-molecule microarray binding, 635 nm fluorescence; higher = more signal;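 note: Shh protein binding to compounds spotted on small-molecule microarray slides; score combines spot fluorescence intensity with signal-to-noise across triplicate slides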

Chain of Streptavidin (Streptomyces avidinii) (P22629 whole entry, looked up): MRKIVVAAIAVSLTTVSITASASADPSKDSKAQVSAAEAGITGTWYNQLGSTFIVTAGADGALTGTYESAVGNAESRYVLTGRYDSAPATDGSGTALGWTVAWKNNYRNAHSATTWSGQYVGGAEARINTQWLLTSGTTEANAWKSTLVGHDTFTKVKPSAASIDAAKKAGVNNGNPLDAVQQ
Chain of Torsin-1A (Homo sapiens) (O14656 whole entry, looked up): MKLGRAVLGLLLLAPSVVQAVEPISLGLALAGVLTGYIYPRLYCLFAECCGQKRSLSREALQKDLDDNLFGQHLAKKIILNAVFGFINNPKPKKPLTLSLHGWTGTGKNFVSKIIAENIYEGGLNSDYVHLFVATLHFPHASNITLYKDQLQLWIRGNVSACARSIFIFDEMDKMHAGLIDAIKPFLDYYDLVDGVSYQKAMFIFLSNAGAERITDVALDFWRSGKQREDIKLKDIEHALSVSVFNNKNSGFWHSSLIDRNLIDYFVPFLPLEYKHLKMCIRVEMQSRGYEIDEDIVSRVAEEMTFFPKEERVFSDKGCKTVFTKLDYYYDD
Chain of Focal adhesion kinase 1 (Homo sapiens) (Q05397 whole entry, looked up): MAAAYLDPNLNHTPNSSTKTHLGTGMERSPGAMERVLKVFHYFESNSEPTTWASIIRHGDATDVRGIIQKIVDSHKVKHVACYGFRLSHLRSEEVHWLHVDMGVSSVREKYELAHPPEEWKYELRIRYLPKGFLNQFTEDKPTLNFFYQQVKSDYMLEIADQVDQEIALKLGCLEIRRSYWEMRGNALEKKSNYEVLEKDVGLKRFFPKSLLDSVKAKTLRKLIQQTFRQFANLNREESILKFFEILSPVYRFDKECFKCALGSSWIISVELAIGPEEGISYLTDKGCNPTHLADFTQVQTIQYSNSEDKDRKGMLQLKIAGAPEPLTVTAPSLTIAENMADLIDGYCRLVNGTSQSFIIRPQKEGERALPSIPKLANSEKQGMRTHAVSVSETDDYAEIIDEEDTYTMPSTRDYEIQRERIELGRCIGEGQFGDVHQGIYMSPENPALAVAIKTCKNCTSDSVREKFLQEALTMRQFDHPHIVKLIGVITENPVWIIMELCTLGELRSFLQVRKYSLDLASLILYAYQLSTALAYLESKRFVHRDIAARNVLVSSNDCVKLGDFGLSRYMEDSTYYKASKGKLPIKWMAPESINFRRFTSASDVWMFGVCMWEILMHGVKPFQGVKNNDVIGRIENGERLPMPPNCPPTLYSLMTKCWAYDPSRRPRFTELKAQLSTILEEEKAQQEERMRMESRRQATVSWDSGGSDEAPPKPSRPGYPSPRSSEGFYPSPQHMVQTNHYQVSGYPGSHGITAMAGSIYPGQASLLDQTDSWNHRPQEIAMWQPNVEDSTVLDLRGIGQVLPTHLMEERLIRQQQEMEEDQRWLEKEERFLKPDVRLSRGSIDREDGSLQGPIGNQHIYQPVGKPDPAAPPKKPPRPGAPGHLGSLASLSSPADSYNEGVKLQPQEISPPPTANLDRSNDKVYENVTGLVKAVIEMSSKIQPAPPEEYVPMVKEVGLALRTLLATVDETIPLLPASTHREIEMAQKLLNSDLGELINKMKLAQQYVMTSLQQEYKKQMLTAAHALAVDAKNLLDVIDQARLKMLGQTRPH
Chain of Follistatin (Homo sapiens) (P19883 whole entry, looked up): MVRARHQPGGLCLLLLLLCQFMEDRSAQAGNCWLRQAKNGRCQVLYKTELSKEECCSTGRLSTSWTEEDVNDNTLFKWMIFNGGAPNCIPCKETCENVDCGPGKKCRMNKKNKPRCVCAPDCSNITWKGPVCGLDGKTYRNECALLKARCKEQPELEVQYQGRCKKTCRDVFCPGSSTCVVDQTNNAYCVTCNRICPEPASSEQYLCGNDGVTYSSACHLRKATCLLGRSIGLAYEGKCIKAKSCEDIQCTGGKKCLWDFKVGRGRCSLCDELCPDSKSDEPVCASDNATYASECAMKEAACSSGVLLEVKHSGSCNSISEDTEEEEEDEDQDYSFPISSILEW
Chain of Fibroblast growth factor 2 (Homo sapiens) (P09038 whole entry, looked up): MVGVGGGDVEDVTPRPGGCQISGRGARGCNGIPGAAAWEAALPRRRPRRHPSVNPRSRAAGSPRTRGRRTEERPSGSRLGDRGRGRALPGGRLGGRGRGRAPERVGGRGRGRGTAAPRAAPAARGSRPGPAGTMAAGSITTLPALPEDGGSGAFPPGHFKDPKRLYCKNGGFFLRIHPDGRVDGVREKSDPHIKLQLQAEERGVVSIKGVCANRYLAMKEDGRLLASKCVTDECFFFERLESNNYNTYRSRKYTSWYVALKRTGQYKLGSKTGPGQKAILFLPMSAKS
Chain of Luciferin 4-monooxygenase (Photinus pyralis) (P08659 whole entry, looked up): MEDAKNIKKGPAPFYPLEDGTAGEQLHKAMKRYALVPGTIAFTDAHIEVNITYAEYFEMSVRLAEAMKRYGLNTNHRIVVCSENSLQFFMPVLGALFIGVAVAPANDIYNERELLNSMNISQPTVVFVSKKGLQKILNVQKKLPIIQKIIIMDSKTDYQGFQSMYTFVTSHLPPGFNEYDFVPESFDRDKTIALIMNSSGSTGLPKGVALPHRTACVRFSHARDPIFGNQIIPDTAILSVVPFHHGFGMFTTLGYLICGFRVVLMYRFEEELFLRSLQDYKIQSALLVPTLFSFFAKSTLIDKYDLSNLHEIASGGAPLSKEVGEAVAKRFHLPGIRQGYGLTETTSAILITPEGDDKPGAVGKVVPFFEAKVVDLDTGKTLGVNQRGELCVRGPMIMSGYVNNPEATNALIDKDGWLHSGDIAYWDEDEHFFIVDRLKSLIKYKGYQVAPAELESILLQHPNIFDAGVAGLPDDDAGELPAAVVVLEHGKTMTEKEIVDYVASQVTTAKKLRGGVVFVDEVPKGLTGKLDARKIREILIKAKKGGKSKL

Structure (SMILES)	composite z-score [1]	composite z-score [2]	composite z-score [3]	composite z-score [4]	composite z-score [5]	composite z-score [6]	z-score [7]	composite z-score (Lefty1)	composite z-score [8]	z-score [9]	composite z-score [10]	z-score [11]	z-score [12]	z-score [13]	z-score [14]	composite z-score [15]	composite z-score [16]	composite z-score (Torsin-1A (Homo sapiens) [17])	composite z-score (Torsin-1A (Homo sapiens) [18])	composite z-score [19]
CCCCCN1CC=CC23O[C@@H]4C=CCOC(=O)[C@@H]4[C@H]2C(=O)N(C(C)CO)[C@@H]3C1=O (stereo not given in full)	-0.396	-0.669	0.174	-0.235	-1.12	-0.495	-0.197	-1.23	-0.383	0.101 (inactive)	-0.614	0.463 (inactive)	0.397 (inactive)	-0.216 (inactive)	-0.315 (inactive)	-0.541	-0.128	0.909	-0.979	-0.424
C[N+](C)(C)CCCC[C@@H]1NC(=O)[C@@H]2C[C@H](C(=O)NCCCCCN)[C@H](c3ccc(O)cc3)N2C1=O	2.08	1.05	0.0992	0.927	1.4	1.8	0.962	1.64	0.87	-1.26 (inactive)	0.557	-0.496 (inactive)	-0.771 (inactive)	0.143 (inactive)	-0.441 (inactive)	1.49	0.491	0.632	0.659	1.61
OB1C=CCC(CCc2ccccc2)O1 (stereo not given)	-0.837	-0.692	-0.153	-0.894	0.0417	0.712	1.13	-0.732	-0.477	-1.83 (inactive)	-0.248	-2.16 (inactive)	-1.35 (inactive)	0.672 (inactive)	-1.28 (inactive)	-0.492	-0.385	-0.459	-0.643	0.192
NC(=O)[C@@H]1[C@H]2C(=O)O[C@H](c3ccccc3)[C@H](c3ccccc3)N2[C@H](c2ccc(OCCO)cc2)[C@@]12C(=O)Nc1ccc(C#CC3=CCCCC3)cc12	0.823	1.21	1.33	1.01	1.22	0.413	-1.87	0.741	0.632	-2.48 (inactive)	0.0384	-6.11 (inactive)	-1.74 (inactive)	-1.28 (inactive)	-0.546 (inactive)	0.778	0.0047	0.618	0.817	1.24
O=C1OCCC=C[C@H]2OC34C=CCN(c5ccc(Cl)cc5)C(=O)[C@H]3N(CCCO)C(=O)[C@@H]4C12 (stereo not given in full)	-0.598	-1.88	-0.22	-0.867	-0.0633	-0.584	0.0491	0.196	-0.0198	-0.352 (inactive)	-0.047	-2.24 (inactive)	-0.925 (inactive)	-0.35 (inactive)	-0.336 (inactive)	-0.414	-0.227	-0.531	-1.56	0.0088
C=CC[C@]1(C(N)=O)COC(c2ccc(OCCCO)cc2)=N1	1.07	0.017	0.2	0.561	0.786	1.31	0.359	0.863	0.493	0.322 (inactive)	0.469	-1.33 (inactive)	-0.151 (inactive)	0.0359 (inactive)	0.127 (inactive)	-0.266	0.027	1	1.18	0.395
COC(=O)[C@]1(CCC(=O)OC(C)(C)C)N=C(c2ccc(OCCCO)cc2)O[C@@H]1c1ccccc1	2.76	0.527	-0.239	-0.233	0.263	0.16	0.804	-0.657	0.197	-2.77 (inactive)	-0.102	-4.76 (inactive)	0.314 (inactive)	2.39 (inactive)	-0.0673 (inactive)	-0.98	0.154	-0.927	-0.343	0.169
COC(=O)c1c(CC[C@@H](CO)NC(=O)N[C@@H](Cc2ccccc2)Cn2cc(-c3ccccn3)nn2)oc(C(=O)N2CCOCC2)c1C(=O)OC	-0.241	-0.341	0.384	-0.405	0.57	-0.129	-0.187	0.795	0	1.1 (inactive)	-0.216	-0.625 (inactive)	-0.301 (inactive)	0.498 (inactive)	-0.248 (inactive)	-0.0372	0.0184	-0.481	0.182	1.72
O=C1NC(=O)C2C1C=CC(C(O)C1CC=CCC1)N2Nc1ccccn1 (stereo not given)	1.33	-0.264	-0.599	-0.0881	0.585	0.582	0.692	0.616	0.763	-1.13 (inactive)	0.524	0.607 (inactive)	-0.893 (inactive)	-0.329 (inactive)	0.383 (inactive)	0.0992	-0.0645	0.153	-0.0899	0.682
